Screening data from PubChem BioAssay.
A selection: hits, their analogues and other compounds. The true share with any hit is near 21%.
Pf growth 48h = inhibits P. falciparum growth in the first generation, 48 h; P. falciparum luciferase growth in erythrocytes, 48 h; Potency, µM (top dose mostly 28.7 µM), for inactives: at the highest dose activity change, negative = inhibition, hits mostly inhibitors; 310,000 compounds, 5.9% hits; note: potency is the fitted concentration of half-maximal effect; % is set by controls: 0 for no effect and ±100 for the full control effect
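Read-out is firefly luciferase luminescence from an integrated reporter in P. falciparum, so falling signal marks reduced parasite growth. Infected erythrocytes were at 2% hematocrit and 0.1% parasitemia (final) in Albumax-supplemented RPMI 1640.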
Shiga inhibitor = inhibitors of Shiga toxin in Vero cells | Vero cells, Shiga toxin protein synthesis inhibition reporter | inhibition, % at 38.7 µM | 290,000 compounds, 9.2% hits | AID 2315; in the data active = inhibition mostly above about 28%, no sharp cut-off; inactive = mostly below about 43%; note: 0% is about no effect
Pf growth 96h = inhibits malaria parasite growth, 96 h; P. falciparum luciferase reporter growth, 96 h; Potency, µM (titrated, usually from 28.7 µM), without a hit: top-dose activity change, negative = inhibition, actives largely listed as inhibitors; 320,000 compounds, 6.9% hits; AID 504834; note: potency is the fitted concentration of half-maximal effect; % is set by controls: 0 for no effect and ±100 for the full control effect
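Erythrocytes infected with luciferase-expressing P. falciparum were dispensed at 2% hematocrit and 0.05% parasitemia (final), then incubated with compounds 96 hours at 37 C in 5% CO2. Luminescence after detection reagent addition reported growth.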
NS1 inh = inhibitors of influenza NS1 protein function | 270,000 compounds, 0.4% hits | Potency, µM (series often up to 46.1 µM), without a hit: at the top dose activity, positive = more growth; calls by dose curve; note: potency is the fitted concentration of half-maximal effect; actives are rising curves; nearly all actives have a fitted effect of over 50% in size
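Compounds were scored for reversing the slow growth caused by influenza A NS1 in S. cerevisiae, measured by optical density at 600 nm. Assay medium contained 2% galactose at pH 6.0; NS1-free yeast of the same strain were the positive control.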
CHX counter = affects cycloheximide protein synthesis inhibition readout, counter-screen | cell reporter, cycloheximide protein synthesis inhibition counterscreen | max response, % | 300,000 compounds, 12% hits | AID 2314; in the data active = max response mostly above about 13%, no sharp cut-off; inactive = mostly below about 14%; note: read at 38.3 µM for the half of the compounds with a filed dose; 0% is about no effect
Giardia FBPA inh = blocks Giardia fructose-bisphosphate aldolase activity; A8B2U2; purified Giardia FBPA; Potency, µM (top dose mostly 59.6 µM), for the others: top-dose activity, negative = inhibition, actives largely listed as inhibitors; 290,000 compounds, 0.71% hits; note: potency is the fitted concentration of half-maximal effect; % is set by controls: 0 for no effect and ±100 for the full control effect; nearly all actives have a fitted effect of over 55% in size
Target sequence (A8B2U2 whole entry, looked up): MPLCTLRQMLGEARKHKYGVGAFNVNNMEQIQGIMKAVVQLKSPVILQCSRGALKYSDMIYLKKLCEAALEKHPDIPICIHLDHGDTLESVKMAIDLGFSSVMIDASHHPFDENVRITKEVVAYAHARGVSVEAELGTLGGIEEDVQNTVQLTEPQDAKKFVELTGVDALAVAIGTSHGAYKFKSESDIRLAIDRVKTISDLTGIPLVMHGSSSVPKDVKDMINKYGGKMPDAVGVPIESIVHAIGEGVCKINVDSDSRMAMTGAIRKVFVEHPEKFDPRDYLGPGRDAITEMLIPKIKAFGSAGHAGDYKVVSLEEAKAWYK
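40 nM FBPA preincubated 10 min at RT with compound (up to 57.5 uM final), then substrate plus GAPDH/TPI/NAD/arsenate coupling and diaphorase/resazurin added. Fluorescence read after 20 min at RT, 525/598 nm.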
* hit, by the source's call; i = inactive; ? = inconclusive; / = no result shown; + = active, no number. Unless noted, calls come from the whole dose curve; as a rule, active = well fitted curve in the direction sought with a large enough effect; inconclusive = small, poorly fitted or top-dose-only effect, or another doubt; inactive = no such curve, though single readings can be large; an effect the other way counts as inactive or inconclusive.

SMILES	Pf growth 48h	Shiga inhibitor	Pf growth 96h	NS1 inh	CHX counter	Giardia FBPA inh
CC(=O)c1ccc(NC(=O)CSc2nc(=O)cc(N)n2-c2ccccc2)cc1	29.3%	91.1*	7.5%	-0.9%	32.8*	4.4%
O=[N+]([O-])c1ccc(S(=O)(=O)NCC(c2cccnc2)N2CCc3ccccc32)cc1 (centres undefined)	11.7µM*	/	14.7µM*	/	/	/
CCCc1ccc(C(C)NC(=S)NCc2ccc(F)cc2)cc1 (centres undefined)	?	6.2	11.7µM*	-5.2%	7.9	-23.4%
O=C(CSc1ccc(-c2ccccn2)nn1)Nc1cccc(F)c1	-24.4%	31.7*	?	-104.9%	41.6*	/
CC(=O)Oc1ccc(-c2ccc(C(=O)NCCc3ccc(S(N)(=O)=O)cc3)cc2)cc1	-0.1%	-3.0	13.1%	0.1%	-0.5	3.9%
CN(CC(=O)NCCCN1CCOCC1)S(=O)(=O)c1cc(Cl)ccc1Cl	7.8%	-4.2	18.9%	3.9%	-4.1	/
O=C(CSc1nnc(C2CC2)n1CC1CCCO1)Nc1ccccc1Cl (centres undefined)	16.1%	9.3	24.5%	-4.3%	1.0	3.0%
CCCCOC(=O)c1ccc(NC(=O)/C=C/c2cccs2)cc1	19.5%	52.7*	-11.9%	-56.2%	40.7*	1.6%
O=C(CCCOc1ccccc1)N1CCN(c2ccccn2)CC1	175.6%	114.9*	?	-14.5%	26.8*	3.5%
CCN1C(=O)/C(=C/N2CCc3ccccc3C2)SC1=S	28.6%	31.5	-18.9%	1.6%	15.7*	19.8%
CC(=O)c1cccc(NC(=S)NC(=O)c2ccc(Br)cc2)c1	16.6%	32.0	-95.6%	14.1%	32.1*	?
CS(=O)(=O)N(CC(=O)NCC1CCCO1)c1cc(Cl)cc(Cl)c1 (centres undefined)	8.4%	-14.8	3.5%	1.0%	-1.0	0.5%
O=C(O)C[n+]1ccccc1	/	/	/	8.3%	/	/
CCc1nnc(NC(=O)c2ccc(NC(=O)C(C)C)cc2)s1	40.2%	98.9*	26.2%	0.0%	41.1*	-5.2%
CCOC(=O)CCc1c(C)c2ccc(OCC(=O)OC(C)C)cc2oc1=O	9.9%	+	34.9%	-48.7%	33.8*	-2.0%
CCN(CC(=O)Nc1ccccc1OC)CC(=O)Nc1sccc1C#N	?	20.0	?	/	-3.1	-14.7%
Cc1cc(C(=O)CSc2ncccn2)c(C)n1-c1cccc(F)c1	75.9%	100.3*	253.7%	15.3%	86.3*	-10.8%
CCN1CCN(Cc2ccc(OCc3ccccc3)c(OC)c2)CC1	127.2%	105.2*	i	-5.3%	49.3*	-12.3%
O=C(NNC(=S)Nc1ccccc1)c1ccc(O)cc1	19.9%	73.4*	i	2.9%	45.2*	-0.9%
CCC(C)(C)n1nnnc1C(c1ccncc1)N1CCC(C)CC1 (centres undefined)	-23.6%	1.0	5.3%	-4.7%	-3.5	5.4%
Cc1ccnc(SCc2cc(=O)c(OC(=O)c3cccs3)co2)n1	-20.0%	17.5	33.4%	/	-0.6	-2.9%
CCc1cc2c(=O)c(-c3nc4ccccc4n3C)c(COCC(=O)O)oc2cc1O	-16.4%	98.1	-21.9%	-2.9%	0.6	-8.1%
Cc1csc(NC(=O)c2ccc(C)c([N+](=O)[O-])c2)n1	282.1%	45.1	?	9.2%	41.9*	-24.4%
O=C(NCC1CCCO1)c1cc2c(s1)CCC2 (centres undefined)	131.3%	89.0*	171.8%	/	52.5*	-7.8%
CCOC(=O)c1c(CSC(=N)N)n(-c2ccc(Br)cc2)c2cc(Br)c(OC(C)=O)cc12	1.85µM*	-22.3	?	?	-7.4	0.0%
O=C(NNC(=S)Nc1ccccc1)c1cccc(Br)c1	/	32.9	109.4%	-15.3%	26.2*	12.5%
CCN(CC)C(=O)COc1ccc(Br)cc1Cl	11.2%	-3.3	29.4%	0.3%	-2.7	6.0%
CCC(C(=O)OCC(=O)Nc1ccc(Cl)c(S(=O)(=O)N(C)C)c1)c1ccccc1 (centres undefined)	-17.7%	-17.4	-11.2%	-11.1%	1.1	-5.2%
CCCCN(Cc1cc2cc(OC)ccc2[nH]c1=O)S(=O)(=O)c1ccc(C)cc1	?	-1.4	7.4%	16.1%	-2.2	-19.5%
